Screens deposited in PubChem by several laboratories.
Peg3 promoter – inhibitors of Peg3 promoter. HeLa PEG-Prom luciferase reporter, luminescence, overnight. inhibition, % at 20 µM. 1.7% of 360,000 active;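 active means inhibition of at least 50% at 20 µM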
TROY signal inh – inhibitors of TROY-dependent NF-kB signaling | Q293 LMP1-TROYcd NF-kB luciferase reporter, 4 h | inhibition, % at 10 µM | 0.98% of 360,000 active;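 active means compounds whose plate-normalised and pattern-corrected inhibition of the luciferase reporter signal at the single screening dose is 50% or more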
HIF-2a block – blocks HIF-2a reporter activity; 0.72% of 360,000 active; 786-0 RCC cells HIF-2a reporter, luciferase luminescence, overnight; AID 624352; inhibition, % at 18.8 µM;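 active means inhibition of the luminescence signal of 40% or more relative to plate controls, in a single-dose primary screen at 18.75 µM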
LMP1 NFkB inh – Epstein-Barr LMP1 NF-kappaB reporter inhibition | LMP1-induced NF-kappaB luciferase reporter cells, luminescence | inhibition, % at 12.5 µM | 0.69% of 350,000 active | AID 504558; in the data active means inhibition above about 41%
TWEAK Fn14 block – TWEAK-Fn14 signaling inhibition | 2% of 360,000 active | inhibition, % at 10 µM | TWEAK-stimulated Fn14 reporter cells, luciferase luminescence, 8 h; in the data active means inhibition above about 50%
TRPM1 prom inh – inhibitors of MITF-driven TRPM1 promoter in melanoma cells; SK-MEL-5 TRPM1 promoter luciferase, 24 h; inhibition, % at 12.5 µM; 0.83% of 330,000 active; AID 488899;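 active means mean inhibition across replicates of 60% or more, whatever share of single replicates reaches that level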
Hits are given with their value; – = inactive; · = not tested or not shown. A selection: hits, their analogues and other compounds. The true share with any hit is near 4%.

SMILES	Peg3 promoter	TROY signal inh	HIF-2a block	LMP1 NFkB inh	TWEAK Fn14 block	TRPM1 prom inh
Fc1ccccc1COc1ccc(Br)cc1CNCc1ccncc1	56	–	–	–	–	–
COc1cc(-c2nnc(SCC(=O)N(C)C3CCS(=O)(=O)C3)o2)cc(OC)c1OC (stereo not given)	–	–	–	–	–	–
CN(Cc1ccsc1)C(=O)Cn1cc(Br)ccc1=O	–	–	–	–	–	–
O=C(NC1CCCC(C(F)(F)F)C1)c1ccc([N+](=O)[O-])o1 (stereo not given)	71	–	–	–	–	66
O=[N+]([O-])c1ccc(-c2ccc(/C=N/O)o2)cc1	–	–	–	·	–	·
Cc1ccc(S(=O)(=O)N2CCN(C(=O)c3ccnn3C)CC2)cc1C	–	–	–	–	–	–
O=C(CCCN1C(=O)/C(=C\c2cccc(Br)c2)SC1=S)Nc1ccc(C(=O)O)cc1	–	–	–	–	–	·
COc1ccc(-n2c(Cc3cccn3C)nnc2SCC(=O)Nc2cc(Cl)ccc2OC)cc1	–	–	–	–	62	–
O=C(O)c1cc2nccc(-c3ccco3)n2n1	–	–	–	–	–	–
NS(=O)(=O)c1ccc(CCNC(=O)CNC(=O)c2ccc(F)cc2)cc1	–	–	–	–	–	–
COC(=O)[C@H](NC(=O)c1cc(-c2ccccc2)sc1N)C(C)C	·	·	–	·	·	·
O=C(Nc1ccccc1-c1nnn(CC(=O)N2CCc3ccccc3C2)n1)C1CCC1	–	·	–	–	71	–
CCc1ccc(/C=C/C(=O)c2ccc(S(=O)(=O)N(C)C)cc2)cc1	54	–	–	–	–	–
C=CCN1C(=O)N(c2ccc(F)cc2)C(=O)C1CC(=O)Nc1ccc(Cl)cc1 (stereo not given)	–	–	–	–	80	–
C=C(C)C(O)CC/C(C)=C/Cc1c(O)ccc(C(=O)/C=C/c2ccc(O)cc2)c1O (stereo not given)	–	65	–	–	–	–
COc1ccc(C(CNC(=O)CN(C)S(=O)(=O)c2ccc(C)cc2)N2CCCC2)cc1 (stereo not given)	–	–	–	–	–	–
Cc1c(CCO)c(=O)n2c([nH]c3ccccc32)c1C#N	–	–	–	–	–	–
CCCCNC(=O)Cn1cnc2c(cnn2-c2ccc(C)cc2)c1=O	–	–	–	–	–	–
O=C(COc1ccc(Br)cc1Br)NC(=S)N1CCCc2ccccc21	–	–	–	–	64	–
C#CCOCCOCCOCCNc1nc(N2CCN(C(=O)CCCCCCCCCCNC(=O)[C@H](CCCCN)n3cc(CCO)nn3)CC2)nc(N2CCN(C(=O)CCCCCCCCCCNC(=O)[C@H](CCCCN)n3cc(CCCC(=O)O)nn3)CC2)n1	–	–	–	–	–	–
COc1ccc(NC(=O)CCC(=O)N/N=C/c2cccnc2)cc1	–	–	–	–	–	–
NS(=O)(=O)c1ccc(Nc2nc(-c3cccc([N+](=O)[O-])c3)cs2)cc1	–	55.8	–	–	–	–
C=C(CN(C)C)C(=O)c1cc(C)ccc1C	100	–	90	–	–	106
CNC(=O)/C(C#N)=C\c1cc(C)n(-c2ccc(N3CCOCC3)cc2)c1C	–	–	–	–	–	–
O=C(Nc1cc(Cl)cc(Cl)c1)c1cccc(OC(F)F)c1	–	–	–	–	59.5	–
SMILES	Peg3 promoter	TROY signal inh	HIF-2a block	LMP1 NFkB inh	TWEAK Fn14 block	TRPM1 prom inh
COc1ccc(CCN2C(=O)CN(Cc3ccccc3)CC2=O)cc1OC	–	–	–	–	–	–
CCOc1ccc(C(=O)Nc2cc(C)ccn2)cc1	–	–	–	53.1	76.6	–
Cn1cncc1C#Cc1c(-c2ccc(S(C)(=O)=O)cc2)sc2ccccc12	–	–	–	–	–	–
Nc1ncnc(NCc2ccc(F)cc2)c1[N+](=O)[O-]	–	–	–	–	59.6	–
CC(C)CN(Cc1cc(=O)oc2cc(-c3ccccc3)c(O)cc12)CC(C)C	–	–	–	–	–	–
COc1cccc(C(=O)Nc2ccccc2)c1	–	–	–	–	–	–
COc1ccccc1NC(=O)CCCC(=O)OCC(F)(F)C(F)F	–	–	–	–	63	–
Cc1ccc(-c2cc(C(=O)N(C)CC(=O)Nc3ccccc3Br)c3ccccc3n2)o1	–	–	–	–	–	–
O=C(NCCc1ccc(F)cc1)Nc1ccccc1Cl	–	–	–	–	–	–
CC(=O)c1cccc(-c2ccc3c(c2)C(C)(Cc2ccccc2F)C(=O)N3)c1 (stereo not given)	–	–	–	·	57.5	·
COC(=O)c1ccc(/C=C2/SC(=S)N(CCCC(=O)Nc3ccc(O)cc3)C2=O)cc1	84	–	58	–	–	–
